Source: PubChem BioAssay AID588590 (National Center for Advancing Translational Sciences (NCATS), 2011)
The campaign covered roughly 390,000 compounds. About 4,000 (1%) were called active. A call without a number means that no potency is given here. Not shown: some 7% with an inconclusive outcome. Calls follow the shape of the dose curve; as a rule, active = well fitted inhibition curve with a large enough effect; inconclusive = small, poorly fitted or top-dose-only effect, or another doubt; inactive = no such curve, though single readings can be large or run the other way. Many of the other results were omitted from the sample, so actives are more common in it than they were.

Biological target: DNA polymerase iota (Homo sapiens) (UniProt Q9UNA4)
Assay: qHTS for Inhibitors of Polymerase Iota
Settings: Pol iota fluorescent replication assay, 10 min; series mostly up to 115 µM
In short: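 Fluorescent replication assay read twice, at 0 min and 10 min after adding 50 nM (final) substrate. Enzyme (10 nM) and compounds were first incubated 15 min at room temperature; enzyme-free buffer wells were negative controls.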
Potency is read from the fitted curve at half-maximal effect.

Chain of DNA polymerase iota (Homo sapiens) (Q9UNA4 whole entry, looked up): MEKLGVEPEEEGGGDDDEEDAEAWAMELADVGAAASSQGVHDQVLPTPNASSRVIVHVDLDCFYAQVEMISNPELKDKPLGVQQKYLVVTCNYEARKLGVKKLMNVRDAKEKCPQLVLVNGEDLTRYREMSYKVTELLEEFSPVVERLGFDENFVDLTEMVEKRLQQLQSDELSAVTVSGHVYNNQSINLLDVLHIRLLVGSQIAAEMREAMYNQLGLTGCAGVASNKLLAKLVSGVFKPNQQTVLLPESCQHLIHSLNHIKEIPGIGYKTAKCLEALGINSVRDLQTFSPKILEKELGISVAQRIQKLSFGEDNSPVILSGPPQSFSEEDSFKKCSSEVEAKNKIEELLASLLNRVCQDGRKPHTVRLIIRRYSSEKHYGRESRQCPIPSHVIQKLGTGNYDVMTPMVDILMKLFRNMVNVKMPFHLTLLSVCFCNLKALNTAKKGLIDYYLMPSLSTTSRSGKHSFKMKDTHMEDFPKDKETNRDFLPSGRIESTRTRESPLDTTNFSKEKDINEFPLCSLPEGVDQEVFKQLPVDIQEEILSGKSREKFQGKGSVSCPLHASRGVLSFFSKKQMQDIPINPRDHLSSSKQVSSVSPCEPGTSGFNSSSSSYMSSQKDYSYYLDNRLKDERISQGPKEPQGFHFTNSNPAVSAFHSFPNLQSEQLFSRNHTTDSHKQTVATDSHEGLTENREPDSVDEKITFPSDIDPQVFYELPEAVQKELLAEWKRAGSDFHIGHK

Row | Structure (SMILES) | Potency
1 | Cc1ccsc1C(=O)NCCc1ccco1 | 39.8 µM (active)
2 | Cc1ccc(C)c(N2CCN(C(=O)Cn3nc(C)c4sc5ccccc5c4c3=O)CC2)c1 | inactive
3 | CCOc1ccccc1NC(=O)Cc1cccs1 | 44.7 µM (active)
4 | Cc1cc(=O)oc2c(C)c(OCC(=O)NCCN3CCOCC3)ccc12 | inactive
5 | O=C(CCNC(=O)c1ccccc1)NN=Cc1ccc(Br)o1 | 35.5 µM (active)
6 | COc1ccc(N=C2SC(C(=O)Nc3ccc(F)cc3)CC(=O)N2C)cc1 (stereo not given) | inactive
7 | Cc1ccc(Cn2c(=O)n(Cc3nc(-c4ccccc4)no3)c(=O)c3cc4c(cc32)OCO4)cc1 | inactive
8 | CCC(C)N(c1ccc(/C=C/c2ccnc3ccccc23)cc1)C(C)CC (stereo not given) | inactive
9 | O=C(CCl)Nc1ccc(Sc2ccc(NC(=O)CCl)cc2)cc1 | 39.8 µM (active)
10 | CC(C)(C)n1ncc2c(=O)n(Cc3c(Cl)cccc3Br)cnc21 | inactive
11 | O=C(Nc1cccc(-c2nc3ccccc3o2)c1)c1cccc(Br)c1 | inactive
12 | Cc1cccc(OCC(=O)NCCNC(=O)c2cccnc2)c1 | inactive
13 | O=C(CCS(=O)(=O)c1ccc(Br)cc1)NCCc1ccc(Cl)cc1 | inactive
14 | CC(C)c1ccc(Nc2nnc(SCC(=O)c3nnc(-c4ccccc4)o3)s2)cc1 | 22.4 µM (active)
15 | Cc1c(C)n(Cc2ccc(Cl)cc2)c2ccc(C(=O)N3CCN(c4ccccc4F)CC3)cc12 | inactive
16 | Cc1ccc(-c2nn(-c3ccccc3)cc2/C=C/C(=O)Nc2cccc(S(N)(=O)=O)c2)cc1 | inactive
17 | CCOc1ccc(N(CC)S(=O)(=O)N2CCCC(C(=O)NCc3ccc(Cl)cc3)C2)cc1 (stereo not given) | inactive
18 | Cc1ccc2nc(COc3cccc(NC(=O)Nc4ccc(C)c(Cl)c4)c3)cc(=O)n2c1 | inactive
19 | COc1ccc(CCN2C(=O)c3oc4cc(C)cc(C)c4c(=O)c3C2c2ccccc2F)cc1OC (stereo not given) | inactive
20 | CN(C)c1nccc(NCc2ccccc2)c1C#N | inactive

Row | Structure (SMILES) | Potency
21 | COc1cccc(CNC(=O)CN2C(=O)CCc3cc(S(=O)(=O)N4CCOCC4)ccc32)c1 | inactive
22 | CCCc1nc2sc3c(c2c(=O)n1NC(=O)CCCl)CCCC3 | inactive
23 | CSc1cccc(NC(=O)CN2C(=O)CCc3cc(S(=O)(=O)N4CCCCC4)ccc32)c1 | inactive
24 | CN(CCOc1ccccc1)C(=O)c1cc(COc2c(F)cccc2F)on1 | inactive
25 | Cc1csc[n+]1CCC1CCCCC1 | inactive
26 | Cn1c(=O)oc2cc(S(=O)(=O)CCC(=O)NCCc3ccc(Cl)cc3)ccc21 | inactive
27 | O=C(Nc1ccc(-c2ccc3nncn3n2)cc1)C1CCCCC1 | inactive
28 | COC(=O)c1cc2occc2n1Cc1nc(-c2ccc(C)cc2)oc1C | inactive
29 | CCSc1nnc2c(n1)OC(c1ccc(OCC(=O)O)cc1)Nc1ccccc1-2 (stereo not given) | inactive
30 | CN(C)c1cccc2ccccc12 | inactive
31 | Cc1nc(N2CCOCC2)sc1C(=O)NN | 7.08 µM (active)
32 | O=C(N/N=C/C=C/c1ccco1)c1cccs1 | 22.4 µM (active)
33 | Cc1ccc2nc(COc3cccc(NC(=O)c4cccc(Cl)c4)c3)cc(=O)n2c1 | 89.1 µM (active)
34 | C=C(C)C(=O)O[C@H]1C/C(C)=C\C(=O)/C=C(\C)[C@H](O)[C@@H]2OC(=O)C(=C)[C@@H]21 | 35.5 µM (active)
35 | CCn1cc(C(=O)N(C)Cc2ccccc2)c(=O)c2cc(S(=O)(=O)N3CCCCCC3)ccc21 | inactive
36 | O=C(Cc1ccc([N+](=O)[O-])cc1)N/N=C/c1ccco1 | inactive
37 | CC(C)(C)c1ccc(C(=O)NCC(c2ccco2)S(=O)(=O)c2ccc(F)cc2)cc1 (stereo not given) | inactive
38 | Cc1ccc(NC(=O)COc2ccc(/C=N\NC(=O)c3cccnc3)cc2)cc1C | 22.4 µM (active)
39 | CCn1cc(C(=O)N2CCN(c3cc(C)ccc3C)CC2)c(=O)c2cc(S(=O)(=O)N(C)C3CCCCC3)ccc21 | inactive
40 | Cc1c(NC(=O)Nc2ccc(F)c(Cl)c2)c(=O)n(-c2ccccc2)n1C | inactive

Row | Structure (SMILES) | Potency
41 | O=C(Nc1ccc(C(=O)O)cc1)/C(=C\c1ccccc1)NC(=O)c1ccc(Br)cc1 | inactive
42 | CN(C(=N)N)c1ccc(/C=C2\C=Cc3ccccc32)cc1 | inactive
43 | CC(/C=C/C1(O)C(C)CC(=O)CC1(C)C)OC1OC(CO)C(O)C(O)C1O (stereo not given) | 79.4 µM (active)
44 | OC(CBr)CN1CCCCC1 (stereo not given) | inactive
45 | COc1cc(OC)c(OC)cc1/C=C1\C=Cc2ccccc21 | inactive
46 | COC(=O)CN1C(=O)N/C(=C/c2ccc(OC)c(C)c2OC)C1=O | inactive
47 | CN(C)C1=C2C=CC=CC2/C(=C2/C=Cc3ccccc32)C=C1 (stereo not given) | inactive
48 | CCN(C(=O)Cn1c(=O)nc(-c2ccccc2)c2cc(Cl)ccc21)c1cccc(C)c1 | inactive
49 | Cc1ccc(NC(=O)Cn2c(=O)n(-c3ccccc3)c(=O)c3c4c(sc32)CCCC4)cc1 | inactive
50 | O=C1CCCc2cc(S(=O)(=O)N3CCCC(C(=O)NCc4ccccc4)C3)ccc2N1 (stereo not given) | inactive
51 | Cc1c(N=Nc2ccc(N(C)C)cc2)c(=O)n(-c2ccccc2)n1C | inactive
52 | O=C(O)CCCCCCCCc1cn(CN2C(=O)c3ccccc3C2=O)nn1 | inactive
53 | Cc1cc(/C=N/NC(=O)CC2(C)OCCO2)c(C)n1-c1ccc(Cl)c(Cl)c1 | inactive
54 | O=C(COC(=O)c1cc(S(=O)(=O)N2CCOCC2)ccc1Cl)NCCc1ccccc1 | inactive
55 | O=C(Nc1ccc(Cl)cc1)c1cnn2c1NC(=C1CC1)C=C2C(F)F | inactive
56 | CCOC(=O)c1scc(-c2ccc(C)cc2)c1S(=O)(=O)Nc1cc(C)ccc1C | inactive
57 | CC1=C(C)C(=O)OC(C(C)C2CCC3C4CC=C5CC(OC6OC(COC7OC(CO)C(O)C(O)C7O)C(O)C(O)C6O)CC(O)C5(C)C4CCC23C)C1 (stereo not given) | inactive
58 | COc1ccc(CCNC2=C(Cl)C(=O)N(Cc3ccccc3)C2=O)cc1OC | inactive
59 | COC(=O)c1cc(NC(=O)c2cnc(SC)nc2-c2ccccc2)cc(C(=O)OC)c1 | inactive
60 | CCC(=O)Nc1ccc(C(=O)NNC(=O)c2ccc(Cl)cc2)cc1 | inactive
